The source of these data is PubChem BioAssay (NCATS).

Results filed as inconclusive are left out. Active and inactive are the calls of the source. Calls come from the whole dose curve; as a rule, active = well fitted inhibition curve with a large enough effect; inconclusive = small, poorly fitted or top-dose-only effect; inactive = no such curve, though single readings can be large or run the other way.

A short description of the assay: Primary qHTS for inhibitors of La Crosse Virus (LACV) - induced cell death in SH-SY5Y cells (AID 1508616).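 Note: top concentration of the series differs between compounds; 0% = infected DMSO wells and 100% = uninfected DMSO wells; higher means more rescue of cells from virus-induced death.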 The note with it: SH-SY5Y LACV cytopathicity rescue, ATP luminescence, 6 d; series mostly up to 9.63 µM; activity change: at the top concentration. The text has this:
Assay Provider: Karin Peterson Ph.D.
National Institute of Allergy and Infection Diseases, National Institute of Health
La Crosse Virus (LACV) is a California serogroup mosquito-borne arbovirus, family Peribunyaviridae, which is an endemic pathogen in North America and can induce a rare, life-threatening neurological disease in children. LACV was first isolated in the early 1960s, from a summer "rural encephalitis" case in La Crosse, Wisconsin, USA. Since then, LACV encephalitis cases have been found in more than twenty states, with most cases in the Mississippi and Ohio River basins. The life cycle of LACV is maintained between the vector, the eastern tree-hole mosquito Aedes triseriatus, and vertebrate hosts including eastern gray squirrels (Sciurus carolinensis) and chipmunks (Tamiasstriatus grinseus). […] Most LACV infections in humans are asymptomatic or induce mild clinical symptoms of fever, headache, lethargy and vomiting. However, in some cases LACV can cause severe neuroinvasive disease, including encephalitis, meningitis, and meningoencephalitis, requiring hospitalization. To date, there is neither a licensed vaccine nor a Food and Drug Administration (FDA) approved antiviral therapy available to prevent or treat LACV encephalitis. The primary treatment for viral encephalitis is palliative care due to the lack of therapeutics. In the current study, we conducted a screen of 4,096 FDA approved and bioactive small molecules against LACV, by screening for rescue of LACV-induced cell death in SH-SY5Y cells.
LACV-induced cytopathicity assay
SEQUENCE No. (1,2, 3, etc.); […] (e.g., Cells, Incubation, Reagent, etc.); VALUE and DESCRIPTION.
1. Reagent; 2 uL; Cell solution.
3. Compounds; 23nL; Compound library
4. Reagent; 12 uL; LACV virus
6. Reagent; 24 uL; ATPLite (PerkinElmer)
7. Time; 5 min; Room temperature
8. Detection; Luminescence; View
NOTES (numbers refer to sequence above)
1. Seed 6000 SH-SY5Y cells (ATCC CRL-2266) in 2 microL/well media (DMEM/F12 10% FBS, 1x L-Glutamine, 1x Pyruvate, 1x NEAA, 1x Pen/Strep) in 384-well assay plates (tissue culture treated, white, solid bottom).
2. Incubate at 37 degrees C with 5% CO2 for 24 hr.
3. Dispense 23 nL/well compounds in DMSO via pin transfer.
4. Dispense 12 microL/well of LACV (LACV/human/1978) in media at 0.01 MOI.
5. Incubate at for 6 days at 37C 5% CO2
6. Dispense 24 microL/well of ATPLite 1step Luminescence assay system (PerkinElmer).
7. Incubate for 5 min at room temperature.
8. Read luminescence signal (Viewlux plate reader, PerkinElmer). Data was normalized with DMSO control wells containing LACV as 0%, and DMSO control wells without virus as 100%.
On the technique in general: In qHTS, concentration-response curves come from the screen itself.
Take `CC(C)(C)c1ccc(/C=C/C(=O)Nc2ccc3c(c2)OCCO3)cc1`: the “activity change” value is 116% (inactive).

As for `O=c1onc2n1-c1cc(Br)ccc1OC2`, the “activity change” value is 3.83% (inactive).

In the case of `COc1ccc(CCN(C)CCc2ccc(OC)c(OC)c2)cc1OC`, the “activity change” value was 16.4% (inactive).

As to `CC(C)C[C@H](NC(=O)[C@H](O)[C@H](N)Cc1ccccc1)C(=O)O`, the “activity change” value was -13.1% (inactive).

As for `NC(N)=[N+]1CCc2ccccc2C1`, the “activity change” value was 0.393% (inactive).

Take `Nc1nc2c(cnn2CCc2ccccc2)c2nc(-c3ccco3)nn12`: the “activity change” value was -6.99% (inactive).

Turning to `C=CC1(C)CC(=O)C2(O)C(C)(O1)C(OC(C)=O)C(O)C1C(C)(C)CCC(O)C12C` (stereo not given), the “activity change” value was 11.8% (inactive).

For `CSC(N)=NCCC[C@H](N)C(=O)O`, the “activity change” value is 29.5% (inactive).

Consider `Cn1c(=O)[nH]c2ncn(C)c2c1=O`, for which the “activity change” value was -7.43% (inactive).

For the compound `Cc1nc(N=Nc2cc(S(=O)(=O)O)c3cc([N+](=O)[O-])cc(S(=O)(=O)O)c3c2)c(COP(=O)(O)O)c(C=O)c1O`, the “activity change” value is -7.39% (inactive).

`COc1ccc(C(=O)NCc2cccnc2)cc1C(=O)NCc1cccnc1`: the “activity change” value was 9.71% (inactive).

With `NCC(O)c1ccc(O)c(O)c1` (stereo not given), the “activity change” value is 5.87% (inactive).

Turning to `NCCS(=O)O`, the “activity change” value was -7.67% (inactive).

On to `O=c1[nH]ccc2c(O)cccc12`, for which the “activity change” value was -1.15% (inactive).

For `c1ccc2c(c1)CCC[C@H]2Nc1nc2ccccc2[nH]1`, the “activity change” value is -0.837% (inactive).

On to `OC[C@H]1NC[C@@H](O)[C@@H]1O`, for which the “activity change” value is -9.9% (inactive).

Take `CCCCS(=N)(=O)CC[C@H](N)C(=O)O` (stereo not given in full): the “activity change” value is 0.24% (inactive).

For `N#Cc1cc2nc(O)c(O)nc2cc1[N+](=O)[O-]`, the “activity change” value is -6.88% (inactive).

Regarding `CCSC(=N)N`, the “activity change” value was -5.2% (inactive).

On to `NOCC(=O)O`, for which the “activity change” value was 5.98% (inactive).

Regarding `NCC(O)(CS(=O)(=O)O)c1ccc(Cl)cc1` (stereo not given), the “activity change” value is 23.7% (inactive).

On to `CCn1c(=O)[nH]c2cc(Cl)c(Cl)cc21`, for which the “activity change” value was -11.4% (inactive).

For the compound `O=[N+]([O-])c1cccc2c(Br)[nH]nc12`, the “activity change” value is 7.91% (inactive).

In the case of `CC(N)(Cc1ccc(O)c(O)c1)C(=O)O` (stereo not given), the “activity change” value is -13% (inactive).

In the case of `N#C/C(=C\c1ccc(O)c(O)c1)C(=O)NCCc1ccccc1`, the “activity change” value is -13.5% (inactive).

Regarding `N=C(N)SCCN`, the “activity change” value was 9.66% (inactive).

With `Cc1cccc(C)c1OCC(N)C(C)C` (stereo not given), the “activity change” value was -16.5% (inactive).

Regarding `N[C@H]1CONC1=O`, the “activity change” value is -9.63% (inactive).

Consider `NC1(C(=O)O)CCCCC1`, for which the “activity change” value is -1.13% (inactive).

On to `CC(N)=NCCCC[C@@H](N)C(=O)O`, for which the “activity change” value was 3.2% (inactive).

Take `COc1cc(CC(=O)O)ccc1O`: the “activity change” value was -9.77% (inactive).

On to `Cc1nc2n(c(=O)c1CCN1CCC(c3noc4cc(F)ccc34)CC1)CCCC2O` (stereo not given), for which the “activity change” value was 3.6% (inactive).

Turning to `CCCCOC(=O)NS(=O)(=O)c1sc(CC(C)C)cc1-c1ccc(Cn2c(CC)nc3c(C)cc(C)nc32)cc1`, the “activity change” value is 27.6% (inactive).

For the compound `OC1(c2ccc(Cl)cc2)CCN(Cc2c[nH]c3ccccc23)CC1`, the “activity change” value is -25.8% (inactive).

`CC(=O)NCCc1c[nH]c2ccc(O)cc12`: the “activity change” value is -4.51% (inactive).

For the compound `CCCn1c(=O)c(C)cn2nc(N)nc12`, the “activity change” value is 9.89% (inactive).

On to `C=C1C[C@@]23CC[C@H]4[C@@](C)(CCC[C@@]4(C)C(=O)OC4OC(CO)C(O)C(O)C4O)[C@@H]2CC[C@]1(OC1OC(CO)C(O)C(O)C1OC1OC(CO)C(O)C(O)C1O)C3` (stereo not given in full), for which the “activity change” value was -10.5% (inactive).

As for `O=C(OCCN1CCOCC1)C1(c2ccccc2)CCCCC1`, the “activity change” value is 2.02% (inactive).

With `C[N+](C)(C)CC=O`, the “activity change” value was -1.73% (inactive).

Turning to `CCc1ccc2c(-c3cccc(Cl)c3)nc(=O)n(CC)c2n1`, the “activity change” value was 6.98% (inactive).
